# Tests used:
# Experiment in all cases: DAPPL (digital affinity profiling via proximity ligation, sequencing); 10 mM Tris-HCl pH 7.5, 50 mM NaCl, 1 mM DTT, 4% glycerol, room temperature, 30 min; GST-TFs on glutathione beads, 16-mer random dsDNA library, 0.1% formaldehyde crosslink after washing; high values mean tight binding
# FLI1 = biological target: T1, FLI1 (Homo sapiens, UniProt Q01543 1-452); details: protein: recombinant; tags: N-terminal GST; dsDNA, one strand shown
# T1 sequence: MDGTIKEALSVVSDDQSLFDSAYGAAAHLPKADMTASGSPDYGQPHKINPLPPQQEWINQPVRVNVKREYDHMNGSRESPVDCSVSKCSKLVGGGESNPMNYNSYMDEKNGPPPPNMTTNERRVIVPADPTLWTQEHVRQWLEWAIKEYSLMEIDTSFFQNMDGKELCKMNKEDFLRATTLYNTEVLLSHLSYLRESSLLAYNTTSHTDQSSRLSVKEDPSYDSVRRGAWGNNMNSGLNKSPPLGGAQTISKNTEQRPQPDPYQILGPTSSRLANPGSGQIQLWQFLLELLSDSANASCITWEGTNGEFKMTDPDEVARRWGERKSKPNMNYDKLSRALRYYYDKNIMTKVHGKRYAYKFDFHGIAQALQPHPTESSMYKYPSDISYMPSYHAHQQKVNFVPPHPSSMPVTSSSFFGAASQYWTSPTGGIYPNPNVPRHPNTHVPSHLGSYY
# Procedure, shortened: (§1)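 Human transcription factors carrying a GST fusion were produced in yeast, bound to glutathione beads, tagged with DNA barcodes and pooled together with a tag-only sample. Each pool was held with 200 nmole of a random double-stranded 16-mer DNA library in Tris/NaCl/DTT/glycerol buffer for 30 min at room temperature, then washed, crosslinked in 0.1% formaldehyde, proximity-ligated with BsaI/T4 ligase (1 h, 37 °C), PCR-amplified and sequenced on an Illumina NextSeq500. Binding signal is the read frequency of each hexamer for a given factor divided by its frequency in the tag-only sample.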
# ELK1 = biological target: T2, ELK1 (Homo sapiens, UniProt P19419 1-428); details: protein: recombinant; tags: N-terminal GST; dsDNA, one strand shown
# T2 sequence: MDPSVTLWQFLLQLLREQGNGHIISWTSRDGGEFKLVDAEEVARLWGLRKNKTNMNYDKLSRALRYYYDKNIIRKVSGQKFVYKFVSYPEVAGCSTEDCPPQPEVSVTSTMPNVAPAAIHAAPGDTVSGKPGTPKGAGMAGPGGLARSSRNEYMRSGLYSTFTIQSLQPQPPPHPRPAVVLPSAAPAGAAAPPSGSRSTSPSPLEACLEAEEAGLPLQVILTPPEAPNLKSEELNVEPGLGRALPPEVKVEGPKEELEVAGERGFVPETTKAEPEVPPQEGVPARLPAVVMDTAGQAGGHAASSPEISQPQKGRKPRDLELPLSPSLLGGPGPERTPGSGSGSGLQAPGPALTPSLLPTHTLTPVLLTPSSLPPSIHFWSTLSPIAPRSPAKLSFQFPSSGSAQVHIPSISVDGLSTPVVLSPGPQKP
# Procedure, shortened: as §1
# GABPA = biological target: T3, GABPA (Homo sapiens, UniProt Q06546 1-454); details: protein: recombinant; tags: N-terminal GST; dsDNA, one strand shown
# T3 sequence: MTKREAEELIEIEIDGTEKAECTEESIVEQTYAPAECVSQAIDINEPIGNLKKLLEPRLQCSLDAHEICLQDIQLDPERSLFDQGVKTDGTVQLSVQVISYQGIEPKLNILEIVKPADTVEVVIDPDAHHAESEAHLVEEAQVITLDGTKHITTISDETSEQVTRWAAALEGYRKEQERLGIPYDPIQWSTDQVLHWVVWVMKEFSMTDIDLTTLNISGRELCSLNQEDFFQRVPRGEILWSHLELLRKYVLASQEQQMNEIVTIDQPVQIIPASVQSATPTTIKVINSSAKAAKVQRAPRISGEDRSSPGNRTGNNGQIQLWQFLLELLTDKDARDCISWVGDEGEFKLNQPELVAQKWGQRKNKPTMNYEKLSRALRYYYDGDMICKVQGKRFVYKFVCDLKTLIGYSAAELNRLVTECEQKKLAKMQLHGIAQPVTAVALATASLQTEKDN
# Procedure, shortened: as §1
# ERG = biological target: T4, ERG (Homo sapiens, UniProt P11308 1-479); details: protein: recombinant; tags: N-terminal GST; dsDNA, one strand shown
# T4 sequence: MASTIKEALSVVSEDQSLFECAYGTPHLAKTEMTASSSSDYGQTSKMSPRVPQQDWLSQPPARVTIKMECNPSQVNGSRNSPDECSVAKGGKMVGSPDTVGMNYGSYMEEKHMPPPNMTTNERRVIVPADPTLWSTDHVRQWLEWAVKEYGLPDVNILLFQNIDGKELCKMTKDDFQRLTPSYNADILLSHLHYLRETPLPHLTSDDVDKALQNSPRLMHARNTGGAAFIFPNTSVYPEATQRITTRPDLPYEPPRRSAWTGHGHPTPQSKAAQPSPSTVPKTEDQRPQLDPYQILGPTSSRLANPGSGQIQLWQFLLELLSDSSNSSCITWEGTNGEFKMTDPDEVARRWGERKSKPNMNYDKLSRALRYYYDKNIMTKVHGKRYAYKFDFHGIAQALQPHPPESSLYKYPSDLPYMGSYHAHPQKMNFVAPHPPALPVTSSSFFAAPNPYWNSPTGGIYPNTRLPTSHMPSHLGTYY
# Procedure, shortened: as §1
# ELF1 = ELF1 (Homo sapiens, UniProt P32519 1-619); details: protein: recombinant; tags: N-terminal GST; dsDNA, one strand shown
# Chain of ELF1 (P32519 whole entry): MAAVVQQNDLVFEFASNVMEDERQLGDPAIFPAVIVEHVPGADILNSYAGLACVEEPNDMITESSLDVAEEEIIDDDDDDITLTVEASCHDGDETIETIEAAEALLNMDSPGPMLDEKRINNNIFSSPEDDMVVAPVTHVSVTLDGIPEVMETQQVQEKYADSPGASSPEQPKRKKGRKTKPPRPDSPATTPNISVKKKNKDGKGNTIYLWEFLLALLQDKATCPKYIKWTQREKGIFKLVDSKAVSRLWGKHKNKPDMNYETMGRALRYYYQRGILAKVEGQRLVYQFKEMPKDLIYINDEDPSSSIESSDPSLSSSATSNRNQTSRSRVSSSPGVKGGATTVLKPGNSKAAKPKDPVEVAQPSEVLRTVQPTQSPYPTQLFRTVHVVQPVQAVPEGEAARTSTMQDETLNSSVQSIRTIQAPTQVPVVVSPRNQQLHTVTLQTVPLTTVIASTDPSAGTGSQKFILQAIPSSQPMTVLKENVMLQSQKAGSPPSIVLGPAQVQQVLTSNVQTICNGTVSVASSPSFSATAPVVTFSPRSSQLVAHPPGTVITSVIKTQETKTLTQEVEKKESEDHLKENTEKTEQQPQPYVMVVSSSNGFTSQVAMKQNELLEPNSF
# Procedure, shortened: as §1
# EHF = biological target: T5, EHF (Homo sapiens, UniProt Q9NZC4 1-300); details: protein: recombinant; tags: N-terminal GST; dsDNA, one strand shown
# T5 sequence: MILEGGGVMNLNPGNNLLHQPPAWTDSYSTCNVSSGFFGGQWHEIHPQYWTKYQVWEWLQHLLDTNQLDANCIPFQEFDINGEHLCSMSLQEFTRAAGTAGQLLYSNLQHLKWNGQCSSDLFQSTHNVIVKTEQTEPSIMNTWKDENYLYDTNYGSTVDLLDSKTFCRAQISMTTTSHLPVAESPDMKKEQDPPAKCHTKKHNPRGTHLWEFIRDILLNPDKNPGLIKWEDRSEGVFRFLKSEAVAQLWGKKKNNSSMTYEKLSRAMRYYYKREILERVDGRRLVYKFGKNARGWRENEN
# Procedure, shortened: as §1
# SPI1 = SPI1 (Homo sapiens, UniProt P17947 1-270); details: protein: recombinant; tags: N-terminal GST; dsDNA, one strand shown
# Procedure, shortened: as §1
# SPIB = SPIB (Homo sapiens, UniProt Q01892 1-262); details: protein: recombinant; tags: N-terminal GST; dsDNA, one strand shown
# Chain of SPIB (Q01892 whole entry): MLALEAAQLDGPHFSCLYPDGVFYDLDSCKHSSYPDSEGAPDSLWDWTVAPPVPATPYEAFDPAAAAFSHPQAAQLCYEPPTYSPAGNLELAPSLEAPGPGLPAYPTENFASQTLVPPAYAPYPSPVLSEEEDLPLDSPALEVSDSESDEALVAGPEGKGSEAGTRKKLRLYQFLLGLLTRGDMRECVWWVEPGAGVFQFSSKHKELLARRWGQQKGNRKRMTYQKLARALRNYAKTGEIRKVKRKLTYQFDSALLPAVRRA
# Procedure, shortened: as §1
# ELK3 = biological target: T6, ELK3 (Homo sapiens, UniProt P41970 1-407); details: protein: recombinant; tags: N-terminal GST; dsDNA, one strand shown
# T6 sequence: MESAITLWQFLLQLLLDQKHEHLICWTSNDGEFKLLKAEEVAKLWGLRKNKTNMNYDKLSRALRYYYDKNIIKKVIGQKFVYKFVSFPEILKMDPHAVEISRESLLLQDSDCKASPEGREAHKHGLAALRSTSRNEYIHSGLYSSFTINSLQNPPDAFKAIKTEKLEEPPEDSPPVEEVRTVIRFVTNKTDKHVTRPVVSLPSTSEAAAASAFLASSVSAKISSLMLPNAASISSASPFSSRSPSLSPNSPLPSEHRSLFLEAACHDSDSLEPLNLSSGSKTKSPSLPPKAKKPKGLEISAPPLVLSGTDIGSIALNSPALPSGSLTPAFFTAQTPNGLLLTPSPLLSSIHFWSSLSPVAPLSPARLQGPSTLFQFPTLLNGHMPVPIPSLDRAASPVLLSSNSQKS
# Procedure, shortened: as §1
# FEV = biological target: T7, FEV (Homo sapiens, UniProt Q99581 1-238); details: protein: recombinant; tags: N-terminal GST; dsDNA, one strand shown
# T7 sequence: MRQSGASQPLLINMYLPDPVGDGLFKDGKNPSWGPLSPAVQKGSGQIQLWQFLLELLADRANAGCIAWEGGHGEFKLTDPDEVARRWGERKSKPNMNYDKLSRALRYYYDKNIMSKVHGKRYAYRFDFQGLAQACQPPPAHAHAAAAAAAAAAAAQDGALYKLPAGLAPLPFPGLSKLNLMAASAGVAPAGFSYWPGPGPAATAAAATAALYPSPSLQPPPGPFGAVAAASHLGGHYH
# Procedure, shortened: as §1
# ETV5 = ETV5 (Homo sapiens, UniProt P41161 1-510); details: protein: recombinant; tags: N-terminal GST; dsDNA, one strand shown
# Chain of ETV5 (P41161 whole entry): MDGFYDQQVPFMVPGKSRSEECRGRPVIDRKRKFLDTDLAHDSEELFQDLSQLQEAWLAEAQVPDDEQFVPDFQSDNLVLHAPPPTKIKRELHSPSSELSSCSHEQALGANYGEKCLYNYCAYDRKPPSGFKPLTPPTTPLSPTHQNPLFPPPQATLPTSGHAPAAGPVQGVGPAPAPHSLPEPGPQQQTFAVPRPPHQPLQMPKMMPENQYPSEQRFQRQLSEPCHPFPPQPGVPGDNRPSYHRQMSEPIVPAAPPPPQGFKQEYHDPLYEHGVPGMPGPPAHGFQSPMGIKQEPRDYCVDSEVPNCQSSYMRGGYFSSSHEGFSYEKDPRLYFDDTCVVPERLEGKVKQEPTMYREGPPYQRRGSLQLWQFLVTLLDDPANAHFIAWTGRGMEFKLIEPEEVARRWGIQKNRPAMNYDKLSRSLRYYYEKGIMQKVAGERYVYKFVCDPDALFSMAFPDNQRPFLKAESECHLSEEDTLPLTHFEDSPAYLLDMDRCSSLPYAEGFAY
# Procedure, shortened: as §1
# HSF1 = HSF1 (Homo sapiens, UniProt Q00613 1-529); details: protein: recombinant; tags: N-terminal GST; chain copies: 3; dsDNA, one strand shown
# Chain of HSF1 (Q00613 whole entry): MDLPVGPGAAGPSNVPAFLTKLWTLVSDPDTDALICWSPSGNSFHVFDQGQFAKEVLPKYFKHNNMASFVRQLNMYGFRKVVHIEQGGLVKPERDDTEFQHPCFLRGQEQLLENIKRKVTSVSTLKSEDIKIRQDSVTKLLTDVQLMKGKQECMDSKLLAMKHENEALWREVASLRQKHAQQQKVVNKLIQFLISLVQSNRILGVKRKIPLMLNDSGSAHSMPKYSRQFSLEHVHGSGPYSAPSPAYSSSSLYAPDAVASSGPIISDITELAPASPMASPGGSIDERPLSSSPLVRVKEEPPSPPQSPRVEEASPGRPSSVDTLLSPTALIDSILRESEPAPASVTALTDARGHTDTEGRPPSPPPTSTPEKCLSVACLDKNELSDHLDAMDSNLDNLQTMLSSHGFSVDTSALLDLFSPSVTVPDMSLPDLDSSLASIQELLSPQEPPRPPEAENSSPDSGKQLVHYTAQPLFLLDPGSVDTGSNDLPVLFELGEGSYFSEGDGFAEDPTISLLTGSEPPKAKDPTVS
# Procedure, shortened: as §1
# SPIC = biological target: T8, SPIC (Homo sapiens, UniProt Q8N5J4 1-248); details: protein: recombinant; tags: N-terminal GST; dsDNA, one strand shown
# T8 sequence: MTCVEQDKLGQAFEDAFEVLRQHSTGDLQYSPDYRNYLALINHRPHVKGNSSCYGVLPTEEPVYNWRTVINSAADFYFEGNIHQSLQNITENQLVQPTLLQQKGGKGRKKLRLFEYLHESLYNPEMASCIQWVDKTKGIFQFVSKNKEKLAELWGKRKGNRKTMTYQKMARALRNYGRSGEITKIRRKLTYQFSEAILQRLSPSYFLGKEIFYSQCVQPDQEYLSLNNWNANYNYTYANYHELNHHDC
# Procedure, shortened: as §1
# ELF4 = ELF4 (Homo sapiens, UniProt Q99607 1-663); details: protein: recombinant; tags: N-terminal GST; dsDNA, one strand shown
# Chain of ELF4 (Q99607 whole entry): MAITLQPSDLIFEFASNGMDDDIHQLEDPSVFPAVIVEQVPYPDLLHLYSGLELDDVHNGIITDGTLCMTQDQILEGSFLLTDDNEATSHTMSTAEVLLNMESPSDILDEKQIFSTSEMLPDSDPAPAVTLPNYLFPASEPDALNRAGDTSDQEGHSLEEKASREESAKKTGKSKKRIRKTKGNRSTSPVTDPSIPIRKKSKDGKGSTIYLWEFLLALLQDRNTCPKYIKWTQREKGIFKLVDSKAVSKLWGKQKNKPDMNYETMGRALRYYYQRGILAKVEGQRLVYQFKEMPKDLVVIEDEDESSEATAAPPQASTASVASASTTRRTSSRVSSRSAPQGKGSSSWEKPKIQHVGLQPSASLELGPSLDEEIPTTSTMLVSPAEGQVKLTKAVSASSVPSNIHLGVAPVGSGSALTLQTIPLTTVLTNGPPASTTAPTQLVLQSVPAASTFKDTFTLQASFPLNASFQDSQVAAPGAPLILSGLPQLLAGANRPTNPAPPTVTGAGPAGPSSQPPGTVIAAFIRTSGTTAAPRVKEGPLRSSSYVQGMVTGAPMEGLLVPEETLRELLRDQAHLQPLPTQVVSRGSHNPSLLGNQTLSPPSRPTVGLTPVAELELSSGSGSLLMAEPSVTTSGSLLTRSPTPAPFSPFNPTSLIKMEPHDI
# Procedure, shortened: as §1
# ELK4 = biological target: T9, ELK4 (Homo sapiens, UniProt P28324-2 1-405); details: protein: recombinant; tags: N-terminal GST; dsDNA, one strand shown
# T9 sequence: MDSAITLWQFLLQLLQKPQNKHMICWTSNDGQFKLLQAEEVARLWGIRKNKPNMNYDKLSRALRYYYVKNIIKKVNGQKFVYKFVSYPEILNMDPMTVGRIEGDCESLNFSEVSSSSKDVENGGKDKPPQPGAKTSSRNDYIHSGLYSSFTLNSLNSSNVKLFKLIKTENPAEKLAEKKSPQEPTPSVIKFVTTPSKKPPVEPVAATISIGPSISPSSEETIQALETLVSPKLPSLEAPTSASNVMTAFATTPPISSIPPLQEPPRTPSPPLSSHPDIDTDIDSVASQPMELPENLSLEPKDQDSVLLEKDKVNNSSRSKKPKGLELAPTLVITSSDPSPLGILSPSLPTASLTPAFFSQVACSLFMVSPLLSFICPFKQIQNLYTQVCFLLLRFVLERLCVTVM
# Procedure, shortened: as §1
# ETV2 = biological target: T10, ETV2 (Homo sapiens, UniProt O00321 1-342); details: protein: recombinant; tags: N-terminal GST; dsDNA, one strand shown
# T10 sequence: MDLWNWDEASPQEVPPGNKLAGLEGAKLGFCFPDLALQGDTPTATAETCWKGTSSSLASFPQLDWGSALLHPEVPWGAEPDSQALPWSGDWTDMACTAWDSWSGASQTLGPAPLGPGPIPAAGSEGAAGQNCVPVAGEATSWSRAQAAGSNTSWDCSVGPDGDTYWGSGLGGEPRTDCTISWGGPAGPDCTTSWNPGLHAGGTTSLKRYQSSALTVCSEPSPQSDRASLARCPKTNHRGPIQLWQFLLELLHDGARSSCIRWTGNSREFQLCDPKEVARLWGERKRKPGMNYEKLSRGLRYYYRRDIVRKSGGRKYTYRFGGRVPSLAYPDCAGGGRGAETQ
# Procedure, shortened: as §1
# ELF3 = biological target: T11, ELF3 (Homo sapiens, UniProt P78545 1-371); details: protein: recombinant; tags: N-terminal GST; dsDNA, one strand shown
# T11 sequence: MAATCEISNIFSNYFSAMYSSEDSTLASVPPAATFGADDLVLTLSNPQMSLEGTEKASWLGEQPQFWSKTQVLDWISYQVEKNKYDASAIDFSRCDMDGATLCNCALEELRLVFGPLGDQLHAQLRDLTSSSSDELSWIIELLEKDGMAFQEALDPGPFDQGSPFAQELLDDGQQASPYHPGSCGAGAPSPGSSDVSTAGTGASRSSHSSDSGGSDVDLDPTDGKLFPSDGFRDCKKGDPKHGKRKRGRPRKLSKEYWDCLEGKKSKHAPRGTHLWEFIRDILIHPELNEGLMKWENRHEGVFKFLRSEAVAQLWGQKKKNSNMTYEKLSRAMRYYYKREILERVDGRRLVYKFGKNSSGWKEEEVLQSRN
# Procedure, shortened: as §1
# CRX = CRX (Homo sapiens, UniProt O43186 1-299); details: protein: recombinant; tags: N-terminal GST; dsDNA, one strand shown
# Chain of CRX (O43186 whole entry): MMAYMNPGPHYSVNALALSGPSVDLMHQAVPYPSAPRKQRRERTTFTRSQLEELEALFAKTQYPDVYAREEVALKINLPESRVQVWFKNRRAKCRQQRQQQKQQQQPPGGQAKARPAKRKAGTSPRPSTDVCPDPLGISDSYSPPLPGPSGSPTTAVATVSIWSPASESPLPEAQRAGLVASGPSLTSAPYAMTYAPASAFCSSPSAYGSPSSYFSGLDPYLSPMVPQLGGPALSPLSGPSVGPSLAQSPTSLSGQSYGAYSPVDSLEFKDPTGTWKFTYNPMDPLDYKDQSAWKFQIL
# Procedure, shortened: as §1
# ETV1 = ETV1 (Homo sapiens, UniProt P50549 1-477); details: protein: recombinant; tags: N-terminal GST; dsDNA, one strand shown
# Chain of ETV1 (P50549 whole entry): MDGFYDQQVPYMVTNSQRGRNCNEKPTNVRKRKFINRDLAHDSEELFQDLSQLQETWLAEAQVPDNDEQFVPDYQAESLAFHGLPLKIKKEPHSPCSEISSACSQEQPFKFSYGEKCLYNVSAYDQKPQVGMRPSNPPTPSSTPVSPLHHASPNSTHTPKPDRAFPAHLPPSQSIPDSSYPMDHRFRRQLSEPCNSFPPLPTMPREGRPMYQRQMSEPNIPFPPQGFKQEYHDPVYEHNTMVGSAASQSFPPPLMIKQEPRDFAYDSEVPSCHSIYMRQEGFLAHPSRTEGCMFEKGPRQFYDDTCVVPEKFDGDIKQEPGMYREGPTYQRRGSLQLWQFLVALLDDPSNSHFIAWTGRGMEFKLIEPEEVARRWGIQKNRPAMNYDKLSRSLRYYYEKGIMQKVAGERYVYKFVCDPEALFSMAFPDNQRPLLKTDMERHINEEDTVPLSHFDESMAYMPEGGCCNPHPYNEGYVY
# Procedure, shortened: as §1
sequence,measurement,setting,value
TTTTGG,binding signal,FLI1,"1.35 fold enrichment (6-mer frequency, TF over GST control)"
same,binding signal,ELK1,"1.42 fold enrichment (6-mer frequency, TF over GST control)"
same,binding signal,GABPA,"1.47 fold enrichment (6-mer frequency, TF over GST control)"
same,binding signal,ERG,"1.26 fold enrichment (6-mer frequency, TF over GST control)"
same,binding signal,ELF1,"1.36 fold enrichment (6-mer frequency, TF over GST control)"
same,binding signal,EHF,"1.37 fold enrichment (6-mer frequency, TF over GST control)"
same,binding signal,SPI1,"1.5 fold enrichment (6-mer frequency, TF over GST control)"
same,binding signal,SPIB,"1.63 fold enrichment (6-mer frequency, TF over GST control)"
same,binding signal,ELK3,"1.31 fold enrichment (6-mer frequency, TF over GST control)"
same,binding signal,FEV,"1.38 fold enrichment (6-mer frequency, TF over GST control)"
same,binding signal,ETV5,"1.55 fold enrichment (6-mer frequency, TF over GST control)"
same,binding signal,HSF1,"1.44 fold enrichment (6-mer frequency, TF over GST control)"
same,binding signal,SPIC,"1.38 fold enrichment (6-mer frequency, TF over GST control)"
same,binding signal,ELF4,"1.41 fold enrichment (6-mer frequency, TF over GST control)"
same,binding signal,ELK4,"1.45 fold enrichment (6-mer frequency, TF over GST control)"
same,binding signal,ETV2,"1.6 fold enrichment (6-mer frequency, TF over GST control)"
same,binding signal,ELF3,"1.44 fold enrichment (6-mer frequency, TF over GST control)"
same,binding signal,CRX,"1.6 fold enrichment (6-mer frequency, TF over GST control)"
same,binding signal,ETV1,"1.55 fold enrichment (6-mer frequency, TF over GST control)"

# Reference: article PMC7862700, “An all-to-all approach to the identification of sequence-specific readers for epigenetic DNA modifications on cytosine”
